Test results published in the supplement of paper PMC10849652.
Of roughly 7,900 targets only a part is listed; those with a hit were picked by preference. About 0.6% of all pairs of compound and target were hits.

Assays:
Assay in all cases: log2 fold change, soluble protein after heating vs DMSO (PISA); higher = thermal stabilisation; K562 cells, 10 uM, 30 min; active = over 0.2 and 3.5 SD of the protein, either way, in both replicates (recomputed)
[1] = compound: CS(=O)(=O)c1ccc(-c2cnc(N)c(C(=O)Nc3ccccc3)n2)cc1
Method in brief: (§1)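 Quantification of soluble protein used TMTpro 16plex LC-MS/MS, with channel sums equalised. Samples were the supernatant after 21,000xg for 90 min of pooled aliquots from K562 cells (2×10^6 cells/mL) treated with 10 μM compound for 30 min, heated for 3 min over 48°C-58°C, and extracted in PBS with 0.5% NP-40 at 4°C. Values, from duplicates, describe thermal stability against control samples on a log2 fold-change scale.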

[2] = compound: C[C@@H](Oc1cc(-c2cnn(C3CCNCC3)c2)cnc1N)c1c(Cl)ccc(F)c1Cl [crizotinib]
Method in brief: as §1

[3] = compound: C[C@@H]1COCCN1C2=NC(=NC(=C2)C3(CC3)S(=O)(=O)C)C4=C5C=CNC5=CC=C4
Method in brief: as §1

[4] = compound: C[C@H](C1=CC=C(C=C1)C(=O)NC2=C3C=CNC3=NC=C2)N
Method in brief: as §1

[5] = compound: C[C@H](Nc1ncnc2nc[nH]c12)c1cc2cccc(Cl)c2c(=O)n1-c1ccccc1 [duvelisib]
Method in brief: as §1

[6] = compound: Cc1cc(Nc2cc(CN3CCOCC3)c3nc(C)c(Cc4ccc(Cl)cc4F)n3n2)n[nH]1 [gandotinib]
Method in brief: as §1

[7] = compound: Cc1cc(Nc2cc(N3CCN(C)CC3)nc(Sc3ccc(NC(=O)C4CC4)cc3)n2)n[nH]1 [tozasertib]
Method in brief: as §1

[8] = compound: Cc1cc(SCc2sc(-c3ccc(C(F)(F)F)cc3)nc2C)ccc1OCC(=O)O
Method in brief: as §1

[9] = compound: Cc1ccc(-n2nc(C(C)(C)C)cc2NC(=O)Nc2ccc(OCCN3CCOCC3)c3ccccc23)cc1 [doramapimod]
Method in brief: as §1

[10] = compound: Cc1ccc(C(=O)N(CCCN)[C@@H](c2nc3cc(Cl)ccc3c(=O)n2Cc2ccccc2)C(C)C)cc1 [ispinesib]
Method in brief: as §1

[11] = compound: Cc1ccc(NC(=O)c2ccc(CN3CC[C@H](N(C)C)C3)c(C(F)(F)F)c2)cc1Nc1nccc(-c2cncnc2)n1 [bafetinib]
Method in brief: as §1

[12] = compound: Cc1cccc(CC(=O)N2CCc3c2ccc(-c2cn(C)c4ncnc(N)c24)c3F)n1
Method in brief: as §1

[13] = compound: Cc1cn(-c2cc(NC(=O)c3ccc(C)c(Nc4nccc(-c5cccnc5)n4)c3)cc(C(F)(F)F)c2)cn1 [nilotinib]
Method in brief: as §1

[14] = compound: Cc1nc(Nc2n[nH]c3c2CN(C(=O)N[C@H](CN(C)C)c2ccccc2)C3(C)C)c2sccc2n1
Method in brief: as §1

[15] = compound: Cc1nc(Nc2ncc(C(=O)Nc3c(C)cccc3Cl)s2)cc(N2CCN(CCO)CC2)n1 [dasatinib]
Method in brief: as §1

[16] = compound: Cc1ncc(-c2ccnc(Nc3ccc(S(C)(=O)=O)cc3)n2)n1C(C)C
Method in brief: as §1

[17] = compound: Cn1cc(-c2ccc3c(c2)CCN3C(=O)Cc2cccc(C(F)(F)F)c2)c2c(N)ncnc21
Method in brief: as §1

[18] = compound: Cn1cc(-c2ccc3nnc(C(F)(F)c4ccc5ncccc5c4)n3n2)cn1
Method in brief: as §1

[19] = compound: Cn1cncc1[C@@](N)(c1ccc(Cl)cc1)c1ccc2c(c1)c(-c1cccc(Cl)c1)cc(=O)n2C [tipifarnib]
Method in brief: as §1

[20] = compound: FC(F)(F)c1ccc(/C=C/c2nc(COc3ccc(CCCCn4ccnn4)cc3)co2)cc1 [mubritinib]
Method in brief: as §1

Measured: log2 fold change

OTUD6B (UniProt Q8N6M0)
Chain of UniProt Q8N6M0 (Q8N6M0 whole entry, looked up): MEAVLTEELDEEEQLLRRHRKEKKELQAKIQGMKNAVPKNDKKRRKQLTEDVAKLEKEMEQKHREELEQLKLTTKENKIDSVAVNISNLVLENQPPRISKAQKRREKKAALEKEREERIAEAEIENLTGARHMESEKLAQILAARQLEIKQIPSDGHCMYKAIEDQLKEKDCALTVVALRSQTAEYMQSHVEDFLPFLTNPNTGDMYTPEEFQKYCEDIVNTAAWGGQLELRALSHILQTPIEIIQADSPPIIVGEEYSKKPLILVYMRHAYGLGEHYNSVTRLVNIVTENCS
inactive: [1] 0.013 | [2] -0.146 | [3] 0.024 | [4] 0 | [5] -0.02 | [6] -0.086 | [7] 0.055 | [8] 0.122 | [9] 0.009 | [10] -0.165 | [11] -0.014 | [12] 0.105 | [13] -0.114 | [14] -0.067 | [15] -0.142 | [16] -0.031 | [17] 0.044 | [18] 0.067 | [19] -0.039 | [20] -0.02

MRPS9 (UniProt P82933)
active: [10] -0.344
inactive: [1] -0.001 | [2] 0.011 | [3] 0.036 | [4] 0.202 | [5] -0.023 | [6] -0.054 | [7] -0.055 | [8] 0.086 | [9] 0.031 | [11] 0.106 | [12] 0.067 | [13] -0.094 | [14] 0.008 | [15] -0.023 | [16] -0.024 | [17] -0.073 | [18] 0.057 | [19] -0.025 | [20] 0.085

MRPS18B (UniProt Q9Y676)
inactive: [1] -0.187 | [2] -0.047 | [3] 0.075 | [4] 0.145 | [5] 0.006 | [6] -0.028 | [7] 0.016 | [8] 0.157 | [9] 0.029 | [11] 0.125 | [12] 0.055 | [13] -0.154 | [14] 0.098 | [15] -0.024 | [16] -0.342 | [17] 0.005 | [18] 0.081 | [19] -0.059 | [20] 0.172
active: [10] -0.397

MRPS5 (UniProt P82675)
inactive: [1] 0.123 | [2] -0.061 | [3] 0.125 | [4] 0.169 | [5] 0.016 | [6] -0.08 | [7] -0.065 | [8] 0.131 | [9] 0.071 | [11] 0.153 | [12] 0.159 | [13] -0.287 | [14] 0.118 | [15] -0.073 | [16] 0.067 | [17] 0.039 | [18] 0.087 | [19] -0.13 | [20] 0.22
active: [10] -0.451

NQO1 (UniProt P15559)
Chain of UniProt P15559 (P15559 whole entry, looked up): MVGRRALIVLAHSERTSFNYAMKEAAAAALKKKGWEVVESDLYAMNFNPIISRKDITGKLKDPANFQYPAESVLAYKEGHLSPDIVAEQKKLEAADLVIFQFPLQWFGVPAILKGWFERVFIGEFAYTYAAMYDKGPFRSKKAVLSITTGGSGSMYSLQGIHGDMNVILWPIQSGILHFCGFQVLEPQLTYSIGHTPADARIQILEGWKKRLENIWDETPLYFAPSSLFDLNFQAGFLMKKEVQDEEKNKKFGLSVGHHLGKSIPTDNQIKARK
inactive: [1] 0.055 | [2] -0.004 | [3] 0.069 | [4] -0.06 | [5] 0.165 | [6] -0.062 | [7] 0.011 | [8] 0.152 | [9] -0.008 | [10] 0.05 | [11] 0.025 | [13] -0.001 | [14] 0.003 | [15] -0.033 | [16] -0.022 | [17] 0.049 | [19] -0.089 | [20] 0.025
active: [12] 0.365 | [18] 0.291

MSH6 (UniProt P52701)
inactive: [1] 0.075 | [2] -0.427 | [3] 0.152 | [4] -0.018 | [5] 0.009 | [6] -0.196 | [7] 0.099 | [8] 0.185 | [9] -0.053 | [10] -0.087 | [11] -0.019 | [12] 0.101 | [13] -0.116 | [14] -0.179 | [15] -0.325 | [16] -0.1 | [17] 0.139 | [18] 0.167 | [19] -0.174 | [20] 0

OSBP (UniProt P22059)
Chain of UniProt P22059 (P22059 whole entry, looked up): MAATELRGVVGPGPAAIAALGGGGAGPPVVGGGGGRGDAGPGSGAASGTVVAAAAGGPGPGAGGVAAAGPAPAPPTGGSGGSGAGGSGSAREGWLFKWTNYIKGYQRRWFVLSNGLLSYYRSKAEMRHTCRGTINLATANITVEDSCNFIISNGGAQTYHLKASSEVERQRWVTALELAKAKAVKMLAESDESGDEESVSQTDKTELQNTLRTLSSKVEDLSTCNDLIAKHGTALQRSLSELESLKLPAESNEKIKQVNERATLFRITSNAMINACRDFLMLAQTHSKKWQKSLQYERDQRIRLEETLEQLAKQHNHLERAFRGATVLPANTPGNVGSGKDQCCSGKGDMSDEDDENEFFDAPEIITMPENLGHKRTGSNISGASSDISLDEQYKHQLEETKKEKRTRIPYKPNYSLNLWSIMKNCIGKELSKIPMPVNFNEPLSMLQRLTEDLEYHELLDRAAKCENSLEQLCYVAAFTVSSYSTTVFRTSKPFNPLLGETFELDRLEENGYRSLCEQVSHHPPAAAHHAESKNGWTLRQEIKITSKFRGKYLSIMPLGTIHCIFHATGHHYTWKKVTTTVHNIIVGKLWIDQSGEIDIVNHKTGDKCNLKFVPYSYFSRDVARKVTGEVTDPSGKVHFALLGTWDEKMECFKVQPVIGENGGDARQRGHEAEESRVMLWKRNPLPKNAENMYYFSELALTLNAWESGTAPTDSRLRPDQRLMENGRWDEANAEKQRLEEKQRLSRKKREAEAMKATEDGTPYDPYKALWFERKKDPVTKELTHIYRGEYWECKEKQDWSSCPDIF
active: [10] 0.216 | [14] -0.257
inactive: [1] -0.015 | [2] 0.057 | [3] 0.025 | [4] -0.043 | [5] 0.074 | [6] -0.025 | [7] -0.009 | [8] 0.016 | [9] -0.028 | [11] -0.017 | [12] 0.005 | [13] 0.123 | [15] -0.08 | [16] -0.067 | [17] -0.024 | [18] -0.024 | [19] -0.085 | [20] 0.012

NEDD4L (UniProt Q96PU5)
Chain of UniProt Q96PU5 (Q96PU5 whole entry, looked up): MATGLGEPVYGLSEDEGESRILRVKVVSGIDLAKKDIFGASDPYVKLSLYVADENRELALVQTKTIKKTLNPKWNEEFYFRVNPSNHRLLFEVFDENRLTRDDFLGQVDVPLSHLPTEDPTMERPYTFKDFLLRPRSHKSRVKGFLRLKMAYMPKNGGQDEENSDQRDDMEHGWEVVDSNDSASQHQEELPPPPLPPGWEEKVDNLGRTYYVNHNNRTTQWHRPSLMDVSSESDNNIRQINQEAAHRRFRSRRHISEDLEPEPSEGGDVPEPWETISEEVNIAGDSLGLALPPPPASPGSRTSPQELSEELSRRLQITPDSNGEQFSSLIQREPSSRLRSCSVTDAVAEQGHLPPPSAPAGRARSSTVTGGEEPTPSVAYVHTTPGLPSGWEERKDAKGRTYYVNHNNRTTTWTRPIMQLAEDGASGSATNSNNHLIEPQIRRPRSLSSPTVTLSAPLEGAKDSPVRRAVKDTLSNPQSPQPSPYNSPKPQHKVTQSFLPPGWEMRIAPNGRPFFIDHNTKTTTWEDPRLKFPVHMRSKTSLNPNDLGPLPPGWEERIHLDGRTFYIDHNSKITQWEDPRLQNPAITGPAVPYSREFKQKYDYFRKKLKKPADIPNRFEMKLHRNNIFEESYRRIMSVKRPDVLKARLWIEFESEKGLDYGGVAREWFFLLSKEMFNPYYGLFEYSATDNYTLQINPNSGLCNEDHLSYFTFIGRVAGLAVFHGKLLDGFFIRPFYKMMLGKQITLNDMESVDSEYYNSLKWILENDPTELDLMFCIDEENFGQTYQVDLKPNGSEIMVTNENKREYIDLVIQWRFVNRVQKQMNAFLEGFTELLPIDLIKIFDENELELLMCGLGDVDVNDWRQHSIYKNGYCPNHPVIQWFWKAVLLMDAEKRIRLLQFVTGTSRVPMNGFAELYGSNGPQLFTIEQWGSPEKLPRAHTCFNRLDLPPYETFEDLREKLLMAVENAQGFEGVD
inactive: [1] 0.015 | [2] -0.005 | [3] -0.071 | [4] -0.105 | [5] 0 | [6] 0.015 | [7] 0.088 | [8] 0.083 | [9] 0.026 | [10] -0.037 | [11] -0.037 | [12] -0.062 | [13] 0.015 | [14] -0.134 | [15] -0.103 | [16] 0.031 | [17] -0.097 | [18] -0.078 | [19] -0.022 | [20] 0.01

MTOR (UniProt P42345)
inactive: [1] 0.003 | [2] -0.23 | [3] 0.08 | [4] 0.06 | [5] 0.025 | [6] -0.138 | [7] 0.044 | [8] 0.024 | [9] 0.001 | [10] -0.184 | [11] -0.018 | [12] 0.014 | [13] -0.158 | [14] 0.068 | [15] -0.166 | [16] -0.069 | [17] 0.004 | [18] 0.037 | [19] -0.12 | [20] 0.068

NUP98 (UniProt P52948)
Chain of UniProt P52948 (P52948 whole entry, looked up): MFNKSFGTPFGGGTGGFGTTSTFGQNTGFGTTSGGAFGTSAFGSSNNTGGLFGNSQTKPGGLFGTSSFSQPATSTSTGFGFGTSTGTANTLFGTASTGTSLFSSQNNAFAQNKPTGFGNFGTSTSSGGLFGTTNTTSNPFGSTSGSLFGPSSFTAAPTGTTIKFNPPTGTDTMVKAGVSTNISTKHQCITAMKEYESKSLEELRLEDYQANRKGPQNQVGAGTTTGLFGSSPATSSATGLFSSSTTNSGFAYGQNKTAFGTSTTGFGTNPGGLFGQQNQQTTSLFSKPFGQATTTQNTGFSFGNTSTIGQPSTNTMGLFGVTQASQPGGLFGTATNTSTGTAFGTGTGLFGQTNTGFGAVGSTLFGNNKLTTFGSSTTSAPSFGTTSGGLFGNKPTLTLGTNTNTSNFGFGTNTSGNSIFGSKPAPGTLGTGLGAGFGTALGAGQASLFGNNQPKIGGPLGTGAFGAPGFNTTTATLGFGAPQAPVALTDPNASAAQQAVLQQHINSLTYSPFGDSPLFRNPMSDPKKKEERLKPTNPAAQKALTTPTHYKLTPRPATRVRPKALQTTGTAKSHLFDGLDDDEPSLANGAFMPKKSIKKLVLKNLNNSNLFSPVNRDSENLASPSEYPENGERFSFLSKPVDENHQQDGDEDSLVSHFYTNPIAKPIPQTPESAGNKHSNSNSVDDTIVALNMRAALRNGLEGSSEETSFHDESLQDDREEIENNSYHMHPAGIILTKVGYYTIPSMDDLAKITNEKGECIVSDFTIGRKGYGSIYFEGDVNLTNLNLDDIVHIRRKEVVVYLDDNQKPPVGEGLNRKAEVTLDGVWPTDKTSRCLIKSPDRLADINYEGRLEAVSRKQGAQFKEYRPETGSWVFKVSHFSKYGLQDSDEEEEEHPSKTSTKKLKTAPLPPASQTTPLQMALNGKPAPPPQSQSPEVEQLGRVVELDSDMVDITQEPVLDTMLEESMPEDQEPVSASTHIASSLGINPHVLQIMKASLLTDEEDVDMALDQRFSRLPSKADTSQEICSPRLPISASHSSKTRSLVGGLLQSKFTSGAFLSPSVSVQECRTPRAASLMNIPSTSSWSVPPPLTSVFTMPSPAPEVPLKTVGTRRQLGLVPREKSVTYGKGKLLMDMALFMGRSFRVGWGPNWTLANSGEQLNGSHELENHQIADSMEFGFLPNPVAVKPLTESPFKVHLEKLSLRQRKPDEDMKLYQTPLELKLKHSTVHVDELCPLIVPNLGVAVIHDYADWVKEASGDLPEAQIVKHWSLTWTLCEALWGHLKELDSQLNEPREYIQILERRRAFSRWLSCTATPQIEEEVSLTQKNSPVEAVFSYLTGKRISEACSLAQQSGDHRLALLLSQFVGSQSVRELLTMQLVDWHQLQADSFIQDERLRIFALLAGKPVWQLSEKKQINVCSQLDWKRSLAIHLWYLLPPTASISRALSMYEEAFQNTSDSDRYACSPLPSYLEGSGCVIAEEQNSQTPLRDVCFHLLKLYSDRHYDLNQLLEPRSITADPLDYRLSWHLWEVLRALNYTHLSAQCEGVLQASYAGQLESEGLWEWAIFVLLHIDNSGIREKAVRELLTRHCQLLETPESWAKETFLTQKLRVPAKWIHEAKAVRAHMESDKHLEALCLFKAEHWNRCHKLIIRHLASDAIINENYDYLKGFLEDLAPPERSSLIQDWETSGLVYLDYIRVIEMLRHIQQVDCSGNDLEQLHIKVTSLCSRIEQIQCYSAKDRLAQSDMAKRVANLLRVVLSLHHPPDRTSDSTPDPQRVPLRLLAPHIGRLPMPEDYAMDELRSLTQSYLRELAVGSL
inactive: [1] 0.031 | [2] -0.02 | [3] 0.007 | [4] -0.009 | [5] 0.007 | [6] -0.044 | [7] 0.04 | [8] 0.1 | [9] 0.022 | [10] 0.001 | [11] -0.008 | [12] 0.018 | [13] -0.034 | [14] -0.062 | [15] -0.077 | [16] -0.044 | [17] -0.026 | [18] -0.075 | [19] 0.005 | [20] 0

NOL11 (UniProt Q9H8H0)
inactive: [1] -0.036 | [2] 0.084 | [3] -0.017 | [4] -0.041 | [5] 0.073 | [6] -0.061 | [7] -0.01 | [8] -0.015 | [9] -0.005 | [10] 0.097 | [11] -0.042 | [12] 0.017 | [13] -0.016 | [14] 0.017 | [15] 0.017 | [16] 0.11 | [17] -0.006 | [18] 0.001 | [19] 0.036 | [20] -0.012

NSMCE4A (UniProt Q9NXX6)
active: [20] 0.552
inactive: [1] 0.038 | [2] 0.072 | [3] -0.055 | [4] -0.009 | [5] 0.119 | [6] 0.144 | [7] 0.086 | [8] 0.054 | [9] 0.047 | [10] 0.062 | [11] -0.145 | [12] -0.144 | [13] 0.189 | [14] -0.254 | [15] -0.051 | [16] 0.03 | [17] 0.025 | [18] -0.131 | [19] 0.026

MRPL47 (UniProt Q9HD33)
inactive: [1] 0.039 | [2] 0.019 | [3] -0.087 | [4] 0.261 | [5] -0.076 | [7] 0.033 | [8] 0.095 | [9] 0.11 | [10] -0.237 | [11] 0.264 | [12] -0.263 | [13] -0.124 | [14] 0.118 | [15] 0.016 | [16] 0.073 | [17] -0.174 | [18] -0.085 | [19] 0.103 | [20] -0.029
active: [6] 0.625

OSBPL8 (UniProt Q9BZF1)
Chain of UniProt Q9BZF1 (Q9BZF1 whole entry, looked up): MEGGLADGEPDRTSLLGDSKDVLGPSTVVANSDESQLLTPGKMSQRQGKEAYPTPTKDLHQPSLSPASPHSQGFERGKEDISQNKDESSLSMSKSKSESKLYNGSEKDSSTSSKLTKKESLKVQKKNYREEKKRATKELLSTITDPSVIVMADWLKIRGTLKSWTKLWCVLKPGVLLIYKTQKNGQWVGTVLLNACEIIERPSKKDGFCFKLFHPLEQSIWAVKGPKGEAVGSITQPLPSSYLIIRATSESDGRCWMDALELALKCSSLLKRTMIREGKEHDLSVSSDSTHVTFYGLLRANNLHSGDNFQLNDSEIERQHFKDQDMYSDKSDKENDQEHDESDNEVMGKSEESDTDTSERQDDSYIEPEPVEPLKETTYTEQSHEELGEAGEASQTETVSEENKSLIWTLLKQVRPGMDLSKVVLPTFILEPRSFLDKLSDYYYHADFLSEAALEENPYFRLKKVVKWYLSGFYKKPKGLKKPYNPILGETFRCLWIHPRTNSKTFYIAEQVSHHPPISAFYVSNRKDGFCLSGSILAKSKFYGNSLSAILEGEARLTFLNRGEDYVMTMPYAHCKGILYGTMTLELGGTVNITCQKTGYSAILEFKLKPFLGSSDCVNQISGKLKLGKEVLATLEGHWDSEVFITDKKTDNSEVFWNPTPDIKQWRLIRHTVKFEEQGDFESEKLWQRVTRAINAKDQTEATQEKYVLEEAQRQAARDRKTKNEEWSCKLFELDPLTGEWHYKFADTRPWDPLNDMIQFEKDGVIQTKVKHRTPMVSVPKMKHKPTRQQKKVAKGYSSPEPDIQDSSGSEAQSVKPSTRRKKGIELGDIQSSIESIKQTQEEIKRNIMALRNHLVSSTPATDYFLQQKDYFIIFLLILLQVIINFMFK
inactive: [1] 0.019 | [2] -0.179 | [3] -0.043 | [4] 0.219 | [5] -0.207 | [6] -0.105 | [7] 0.089 | [8] 0.103 | [9] 0.078 | [10] -0.433 | [11] 0.182 | [12] 0.049 | [13] 0.295 | [14] -0.086 | [15] 0.066 | [16] -0.047 | [17] -0.225 | [18] -0.093 | [19] -0.117 | [20] 0.108

PACRGL (UniProt Q8N7B6)
inactive: [1] -0.074

NA, A0A0B4J2A0
inactive: [1] -0.087 | [2] -0.18 | [3] 0.093 | [4] 0.06 | [5] 0.071 | [6] -0.087 | [7] -0.061 | [8] 0.061 | [9] -0.049 | [10] -0.121 | [11] -0.066 | [12] 0.024 | [13] 0.035 | [14] -0.024 | [15] -0.111 | [16] 0.006 | [17] 0.025 | [18] -0.015 | [19] 0.007 | [20] -0.011

MT-ND4 (UniProt P03905)
inactive: [1] -0.107 | [2] 0.008 | [3] 0.052 | [4] -0.148 | [5] 0.079 | [6] -0.104 | [7] 0.06 | [8] -0.066 | [9] 0 | [10] 0.118 | [11] -0.016 | [12] -0.118 | [13] 0.006 | [14] -0.033 | [15] -0.009 | [16] -0.003 | [17] -0.004 | [18] -0.045 | [19] 0.173 | [20] 0.05
